# Most compounds without a hit are left out; they make up all but 1.2% or so of the library.
# GLD-1 TGE inh – GLD-1-TGE RNA interaction inhibition (C. elegans); purified GLD-1 + fluorescein TGE RNA, fluorescence polarization; inhibition, % at 5.96 µM; hit rate 0.44% among 320,000;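 active = percent inhibition above a per-plate cutoff, the plate mean of test compounds plus 3 SD, cut at about 30% in these data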;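 also: 0% = DMSO wells with GLD-1 and probe and 100% = wells lacking GLD-1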
# C-LANA FP – inhibitors of KSHV LANA C-terminal domain DNA binding | hit rate 0.078% among 340,000 | MBP-C-LANA/FAM-LBS DNA binding, fluorescence polarization | inhibition, % at 9 µM;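 active = highest replicate inhibition at or above 60% at 9 µM, even if other replicates fall short; inactive = all replicates below 60% inhibition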;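 also: 0% = neutral control wells and 100% = 4 µM acridine orange control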
# MEX-5 binding – C. elegans MEX-5 TCR-2 RNA binding activity; MEX-5/FITC-TCR2 RNA binding, fluorescence polarization; hits give low values; activity score (negative = inhibition of binding), % at 10 µM; hit rate 0.38% among 300,000; Q9XUB2;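 active = inhibition past about -25% in most replicates, and total fluorescence under double the plate's negative control median, limit read from the data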;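 also: 0% = DMSO and -100% = 5 µM competing unlabeled TCR2 RNA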
# E coli Lon inh – inhibits E. coli Lon protease; P0A9M0; inhibition, % at 7.94 µM; hit rate 0.42% among 360,000; AID 602123; purified E. coli Lon protease, fluorescence polarization; in the data active = inhibition above about 13%, passing the limit was not always enough;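 also: 0% = enzyme with probe and DMSO and 100% = no enzyme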
# Bcl-xL primary – Bcl-xL (human) inhibition; GST-Bcl-xL / FITC-Bim BH3 peptide fluorescence polarization; inhibition, % at 10.9 µM; hit rate 0.7% among 320,000; AID 2129;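 active = inhibition above the mean of all tested compounds plus 3 SD, cutoff set per campaign, cut at about 30% in these data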;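 also: 0% = DMSO wells and 100% = unlabeled Bim-BH3 peptide competitor; inhibitors lower millipolarization by displacing the labeled peptide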
# Target sequence (Q07817 whole entry, looked up): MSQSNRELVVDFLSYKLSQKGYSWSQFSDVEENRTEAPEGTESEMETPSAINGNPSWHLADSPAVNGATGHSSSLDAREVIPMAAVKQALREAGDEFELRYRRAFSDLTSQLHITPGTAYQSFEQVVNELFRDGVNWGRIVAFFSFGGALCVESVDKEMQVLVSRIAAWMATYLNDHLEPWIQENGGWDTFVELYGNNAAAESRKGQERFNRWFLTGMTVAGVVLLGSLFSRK
# Keap1-Nrf2 PPI – disrupts human Keap1 binding to Nrf2 peptide; Q14145; Keap1 Kelch-Nrf2 peptide fluorescence polarization, 1536-well; inhibition, % at 9.4 µM; hit rate 0.15% among 340,000; AID 504523; in the data active = inhibition above about 12%;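 also: human Keap1 Kelch domain with fluorescein labeled Nrf2 9mer peptide probe; 0% = neutral control wells and 100% = peptide positive control; higher means more block of Keap1 binding to Nrf2 peptide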
# GLD1 RNA confirm – confirmation of C. elegans GLD-1 TGE RNA binding inhibitors | hit rate 10% among 550 | inhibition, % at 5.96 µM | GLD-1/FL-TGE RNA fluorescence polarization, biochemical | shares compounds with GLD-1 TGE inh | AID 2459;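 active = average inhibition across triplicates above the hit cutoff set in the primary screen, cut at about 32% in these data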;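 also: 0% = GLD-1 with RNA probe and DMSO and 100% = wells lacking GLD-1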
# * = called active by the depositor; u = inconclusive; x = not tested or not shown.
SMILES,GLD-1 TGE inh,C-LANA FP,MEX-5 binding,E coli Lon inh,Bcl-xL primary,Keap1-Nrf2 PPI,GLD1 RNA confirm
CC(=O)Nc1nc2n(n1)C(c1ccccc1)C=C(c1ccccc1)N2 (stereo not given),47*,15,-1,31*,57*,1,-2
O=C(NCc1ccc2c(c1)OCO2)C1CC(=O)N(c2ccc(Cl)cc2)C1 (stereo not given),-1,-1,-2,13,3,1,x
Cc1ccc(S(=O)(=O)NOCc2ccccc2)cc1,x,-1,x,-1,x,-1,x
Cc1ccc(S(=O)(=O)Nc2ccc3c4c(cccc24)CC3)c(C)c1,7,-1,-6,3,10,-1,x
Cn1cc(/C=N\O)nc2c(=O)n(-c3ccccc3)c(=O)nc1-2,35*,5,-14,-2,36*,4,8
CCOC(=O)c1ccc(NC(=O)[C@@H](NC(N)=O)C(C)C)cc1,98*,1,-1,-4,110*,4,-2
COCCCN1C(=O)C(CC(=O)NCCN2CCOCC2)CC(C(=O)N(C(C)C)C(C)C)=C1C (stereo not given),x,x,x,1,x,x,x
O=c1c(-c2ccc(Br)cc2)[n+]([O-])c2ccccc2n1OCc1ccccn1,-5,2,-2,-7,9,2,x
N#Cc1c(-c2ccco2)cc(-c2cccnc2)nc1N,44*,2,-1,5,46*,-4,-4
CCOC(=O)C1CC(=O)c2cc(OC)c(OC)cc2C1 (stereo not given),60*,-1,1,-8,-1,2,1
COc1ccc(S(=O)(=O)C(C#N)c2nc3ccccc3nc2N2CCC(C)CC2)cc1 (stereo not given),42*,x,-47*,x,49*,x,5
CCOc1ccc(S(=O)(=O)N2CCC(C(=O)Nc3ccc(C)c(S(=O)(=O)N4CCOCC4)c3)CC2)cc1,x,-1,x,-1,x,4,x
O=C(CN(C1CCCCC1)C1CCCCC1)N1CCc2ccccc2C1,39*,0,1,-4,6,2,0
CN(CC(=O)Nc1n[nH]c(=S)s1)S(=O)(=O)c1cccc2cccnc12,112*,0,-9,-15,-4,3,0
COC(=O)[C@]12CCCCC=C1N(Cc1ccc(Cl)cc1Cl)C(=O)[C@H](CC(=O)NCCC(C)C)C2,x,x,x,5,x,x,x
COc1ccccc1-c1cnn2c(NC3CCCC3)cc(C)nc12,66*,1,0,-3,-2,-2,-2
CC1CCCN(c2nc3ccccc3nc2C(C#N)S(=O)(=O)c2ccccc2)C1 (stereo not given),55*,29,u,10,77*,u,1
O=C1COc2ccc(C(=O)COC(=O)CCSc3ccccc3)cc2N1,59*,0,-2,-7,-19,-3,-9
C/C(=N\Nc1nc(C)c(C)s1)c1ccc([N+](=O)[O-])cc1,-12,-1,-1,-12,-22,1,x
CCOC(=O)C1=C(Cc2ccc(F)cc2)C(=O)c2ccccc2C1=O,66*,-2,0,-9,35*,0,2
Cn1nc2c3cc(F)ccc3n(Cc3ccc(F)cc3)cc-2c1=O,6,0,2,5,-1,0,x
COc1cccc(C(=O)NN2CC(O)=C(c3nc4ccccc4s3)C2=N)c1,31*,2,-1,-7,0,-4,-7
COc1ccc2c(CC(=O)NNC(=O)c3ccc(O)cc3)coc2c1,2,-2,x,-11,x,-2,x
CCOc1cccc(=O)c2c(C)n(C)c(C)c12,40*,3,-7,11,26,0,-4
CC(C)N1CC2=C(OC(N)=C(C#N)C2c2cccnc2)/C(=C/c2cccnc2)C1 (stereo not given),39*,7,x,5,45*,-1,5
SMILES,GLD-1 TGE inh,C-LANA FP,MEX-5 binding,E coli Lon inh,Bcl-xL primary,Keap1-Nrf2 PPI,GLD1 RNA confirm
O=C(NCC(c1ccco1)N1CCCCC1)c1cccc(S(=O)(=O)Nc2ccc(F)cc2)c1 (stereo not given),x,0,x,-14,x,2,x
COc1ccc(C(O)c2nc(-c3ccccc3OC)cs2)cc1 (stereo not given),x,x,x,-9,x,x,x
COc1ccccc1-c1nc2s/c(=C\c3cccs3)c(=O)n2n1,-2,-1,-1,-5,4,1,x
C[C@@H]1CN([C@H](C)CO)C(=O)CCCn2cc(nn2)CO[C@H]1CN(C)C(=O)Nc1ccc(F)cc1,x,x,x,-6,x,x,x
Cc1ccc(-c2cc(C(=O)O)c3cc(Br)ccc3n2)o1,37*,5,-20,1,62*,0,3
CCC1COCCS(=O)(=O)N1Cc1cccc(Cl)c1 (stereo not given),5,-1,5,0,-1,-7,x
Nc1cccc2c1C(=O)N(CC(=O)NC13CC4CC(CC(C4)C1)C3)C2=O,37*,0,0,13,32*,-8,29
CCOC(=O)CSc1nnc(CSc2nc(C)cc(C)n2)n1Cc1ccco1,36*,-1,-3,2,9,-12,2
Clc1ccccc1/C=N/NC1=Nc2cccc3cccc1c23,48*,0,-5,32,23,2,22
CCN=c1scc(C)n1/N=C/c1cc(Br)c(O)c(Br)c1,5,0,0,3,7,-7,x
NNC(=O)c1snnc1-c1ccccc1,-1,-1,-1,0,2,-4,x
CCOC(=O)N1CCN(C2=Nc3cccc4cccc2c34)CC1,49*,7,u,2,39*,1,30
O=C(COC(=O)CCNS(=O)(=O)c1cccs1)Nc1ccccc1,2,-1,x,4,-1,-3,x
Cc1ccc(NC(=O)CSCC(=O)N2CCN(C(=O)c3ccco3)CC2)cc1,5,1,x,-6,-1,2,x
Nc1c(C(=O)OCC(=O)Nc2ccccc2Br)[nH]c(=O)[nH]c1=O,39*,-7,x,2,x,-2,9
CS(=O)(=O)N(CCC(=O)O)Cc1ccccc1,37*,-4,1,0,5,1,-3
O=C(OCC(=O)N1CCN(C(=O)c2ccco2)CC1)c1sc2cc(F)ccc2c1Cl,36*,1,0,-9,60*,-2,-5
COc1cc(S(=O)(=O)N2CCCCC2)ccc1NC(=O)c1ccccc1Cl,6,0,1,-3,1,-2,x
